Bioassay records deposited in PubChem by several laboratories.
Jurkat NFkB inh – lowers PMA/ionomycin-induced NF-kB signal in Jurkat cells; 330,000 tested, 0.53% active; inhibition, % at 4 µM; PMA/ionomycin-induced NF-kB luciferase reporter, luminescence; in the data active = inhibition above about 50%
Gli-Sufu block – Gli-Sufu pathway antagonism. Sufu-KO-LIGHT fibroblasts, Gli luciferase reporter luminescence. 340,000 tested, 0.74% active. inhibition, % at 5 µM;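 active = inhibition above about 55%, limit read from the data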
697 NFkB inh – inhibitors of the PMA/ionomycin-induced NF-kB reporter in 697 B cells. 330,000 tested, 0.33% active. 697 B-cell NF-kB luciferase reporter, 16 h. inhibition, % at 4 µM; in the data active = inhibition above about 35%
Mdm2 MdmX PPI – inhibitors of human Mdm2/MdmX interaction; O15151+Q00987; SaOS-2 split-luciferase Mdm2/MdmX complementation, luminescence; inhibition, % at 8 µM; 330,000 tested, 3% active; AID 485346;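 active = inhibition of at least 50% at 8 µM in the primary screen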
Target sequence (O15151 whole entry, looked up): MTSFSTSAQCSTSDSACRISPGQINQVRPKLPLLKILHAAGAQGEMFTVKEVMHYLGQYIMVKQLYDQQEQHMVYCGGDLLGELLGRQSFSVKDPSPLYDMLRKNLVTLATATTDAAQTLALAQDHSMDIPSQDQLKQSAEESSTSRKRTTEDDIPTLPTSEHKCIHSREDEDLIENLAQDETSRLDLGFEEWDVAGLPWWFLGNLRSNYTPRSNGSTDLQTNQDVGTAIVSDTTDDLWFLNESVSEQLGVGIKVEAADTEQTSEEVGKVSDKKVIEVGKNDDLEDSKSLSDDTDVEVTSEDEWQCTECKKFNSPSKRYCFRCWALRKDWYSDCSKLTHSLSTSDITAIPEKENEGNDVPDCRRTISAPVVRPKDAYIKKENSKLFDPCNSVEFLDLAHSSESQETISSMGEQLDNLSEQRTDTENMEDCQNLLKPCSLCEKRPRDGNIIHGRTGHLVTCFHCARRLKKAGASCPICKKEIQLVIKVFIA
Target sequence (Q00987 whole entry, looked up): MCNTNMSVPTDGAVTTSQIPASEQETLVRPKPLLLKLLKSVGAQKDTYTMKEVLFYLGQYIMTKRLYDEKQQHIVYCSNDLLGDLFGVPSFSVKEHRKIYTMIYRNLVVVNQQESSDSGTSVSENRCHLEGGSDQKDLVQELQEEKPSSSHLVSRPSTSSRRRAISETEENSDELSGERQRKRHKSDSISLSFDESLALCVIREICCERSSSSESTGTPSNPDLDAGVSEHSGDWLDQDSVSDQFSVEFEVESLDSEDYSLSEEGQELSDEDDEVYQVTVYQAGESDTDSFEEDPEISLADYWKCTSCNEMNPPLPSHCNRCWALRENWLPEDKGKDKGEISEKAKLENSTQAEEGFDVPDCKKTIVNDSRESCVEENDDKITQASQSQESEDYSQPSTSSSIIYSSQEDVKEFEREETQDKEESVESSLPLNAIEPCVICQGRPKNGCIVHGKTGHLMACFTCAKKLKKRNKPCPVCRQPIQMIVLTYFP
Shn3 3UTR inh – Schnurri-3 reporter inhibition in Clone20 osteoblasts; Clone20 osteoblast Shn3 3'UTR firefly luciferase, 24 h; inhibition, % at 12.5 µM; 360,000 tested, 0.52% active;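 active = mean inhibition of at least 75% with every replicate also reaching 75%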
Mdm2 MdmX conf – human Mdm2/MdmX binding inhibition, confirmed. shares compounds with Mdm2 MdmX PPI. luminescent assay. inhibition, % at 8 µM. 10,000 tested, 55% active. AID 489028; in the data active = inhibition above about 40%
Full FLuc ctr – inhibits full-length luciferase, flagging false Mdm2/MdmX hits; shares compounds with Mdm2 MdmX PPI; 6,200 tested, 77% active; inhibition, % at 8 µM; SaOS-2 full-length luciferase counterscreen, luminescence;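 active = mean inhibition at 8 µM reaching about 37%, which flags the compound as non-specific, limit read from the data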;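 also: p53-null SaOS-2 cells with luciferase driven by a doxycycline-inducible promoter; compound on cells about two nights before reading with doxycycline added after day one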
Each line names hits and unclear results; the compound was inactive in the other large screens (follow-up assays come after a bar, where shown). Compounds with a hit are over-represented: about 3.8% of the library has one in this group of screens.

CCOC(=O)C1(CCCc2ccccc2)CCN(C(=O)C(C)n2cncn2)CC1 (centres undefined)	none
Cc1ccc(C)c(OCc2ccc(C(=O)Nc3ccc([N+](=O)[O-])cn3)o2)c1	none
COc1ccc(/C=N/n2cnc3c([nH]c4ccc(Br)cc43)c2=O)cc1CN1CCOCC1	Mdm2 MdmX PPI 57 (no result: Shn3 3UTR inh) | Mdm2 MdmX conf inactive
Cc1ccc(C(=O)C2CCN(C(=S)NCC3CCCO3)CC2)cc1 (centres undefined)	none
CN(C)C=Nc1ncc2c([nH]c3ccccc32)c1C#N	Mdm2 MdmX PPI 72 | Mdm2 MdmX conf 82 | Full FLuc ctr inactive
CCOc1ccc(NC(=O)CN(C)C(=O)c2ccccc2CCc2ccccc2)cc1OCC	none
CC1=C(C(=O)OCc2ccccc2)C(c2ccc3c(c2)OCO3)NC(=O)N1CCCC(=O)O (centres undefined)	none
CCCCN(C)C(=O)c1sc(=O)n(Cc2c(C)cccc2C)c1C	none (no result: Jurkat NFkB inh, Gli-Sufu block, 697 NFkB inh, Mdm2 MdmX PPI)
Cc1cccc(NC(=O)c2ccc(C(=O)Nc3cccc(C)c3)nc2)c1	Mdm2 MdmX PPI 56 | Mdm2 MdmX conf 52 | Full FLuc ctr 56
COc1cc(/C=N/NC(=S)NC2CC3CC2C2C=CCC32)ccc1O (centres undefined)	Mdm2 MdmX PPI 63 | Mdm2 MdmX conf inactive
Oc1c(N=NC(=S)Nc2ccccc2F)c2ccccc2n1Cc1ccc(F)cc1	Mdm2 MdmX PPI 59 | Mdm2 MdmX conf 47 | Full FLuc ctr 55
CC(=O)Nc1cc(-c2ccc(CO)cc2)cn2c(-c3ccc(F)cc3)cnc12	none (no result: Jurkat NFkB inh, Gli-Sufu block, 697 NFkB inh, Mdm2 MdmX PPI)
O=C(CSc1ccc(-c2ccc3c(c2)OCO3)nn1)Nc1nccs1	Mdm2 MdmX PPI 89 | Mdm2 MdmX conf inactive
CCc1ccc(NC(=O)CSc2nc3ccccc3c(=O)n2CCCN2CCC(C)CC2)cc1	Mdm2 MdmX PPI 86 | Mdm2 MdmX conf 49 | Full FLuc ctr 36
COCCCNC1=C(C#N)C(=O)NC(c2cccs2)S1 (centres undefined)	none (no result: Jurkat NFkB inh, Gli-Sufu block, 697 NFkB inh, Mdm2 MdmX PPI)
COc1ccc(C(=O)Nc2ccccc2C(=O)NCc2cccnc2)cc1	none
COc1ccc(Cn2c(C)c(C)c(C#N)c2NC(=O)Nc2cccc(C)c2)cc1	Mdm2 MdmX PPI 54.1 | Mdm2 MdmX conf inactive
O=C(Nc1ccc(NC(=O)c2sc3ccccc3c2Cl)cc1)c1ccco1	Mdm2 MdmX PPI 77.1 | Mdm2 MdmX conf inactive | Full FLuc ctr 46.4
Cc1[nH]c2ccccc2c1C(=O)COC(=O)c1ccc2c(=O)n3c(nc2c1)CCC3	Mdm2 MdmX PPI 59 | Mdm2 MdmX conf inactive
COc1ccc(CCNC(=O)C2CCC(CNS(=O)(=O)c3ccccc3)CC2)cc1OC (centres undefined)	none (no result: Gli-Sufu block, Shn3 3UTR inh)
Cc1ccc(/C=C/C(=O)c2ccc([N+](=O)[O-])o2)cc1	Mdm2 MdmX PPI 100 (no result: Shn3 3UTR inh) | Mdm2 MdmX conf 97 | Full FLuc ctr 58
Nc1[nH]n2c(=O)cc(-c3ccccc3)nc2c1N=Nc1ccccc1	Mdm2 MdmX PPI 58 | Mdm2 MdmX conf 47 | Full FLuc ctr 43
O=C(NNS(=O)(=O)c1ccc(Br)cc1)c1ccccc1-n1cccc1	none
Cc1cc(C)cc(NC(=O)Nc2ccc3c(c2)N(C)C(=O)CS3)c1	none
CCCCCc1cc(=O)oc2c(C(CCN3CCCCC3)c3cc(OC)c(OC)c(OC)c3)c(OC)cc(OC)c12 (centres undefined)	Mdm2 MdmX PPI 98 | Mdm2 MdmX conf 46 | Full FLuc ctr inactive
COc1ccc(NC(=O)CN2CCN(C3c4ccccc4-c4ccccc43)CC2)c(OC)c1	Mdm2 MdmX PPI 94 | Mdm2 MdmX conf inactive
COC(=O)c1sccc1N/N=C/c1ccc(OC)c(OC)c1OC	none
COc1ccc(/C=C/C(=O)NC(=S)Nc2cc3oc4ccccc4c3cc2OC)cc1	Mdm2 MdmX PPI 90 | Mdm2 MdmX conf inactive
CCOc1ccc(CCNC(=O)CN2C(=O)NC3(CCCC3)C2=O)cc1OCC	none
CCCCN1C(=O)C2Cc3c([nH]c4ccccc34)CN2C1=S (centres undefined)	none
O=C(CN1CCCc2ccccc21)N/N=C/c1c(O)ccc2ccccc12	Mdm2 MdmX PPI 81 | Mdm2 MdmX conf 91 | Full FLuc ctr inactive
O=C(c1cccs1)N1CCc2c([nH]c3ccccc23)C1c1ccc(Cl)cc1 (centres undefined)	Mdm2 MdmX PPI 72.8 | Mdm2 MdmX conf 58.4 | Full FLuc ctr 97.2
Oc1c(Cl)cc(CN2CCCCC2)c2cccnc12	none (no result: Gli-Sufu block)
CC(C)COCc1ccc(O)c2ncccc12	Mdm2 MdmX PPI 59 | Mdm2 MdmX conf 44 | Full FLuc ctr 52
COc1ccccc1CNC(=O)C1CCN(c2ncnc3c2nc2n3CCCCC2)CC1	none
Cc1cnc(NC(=O)/C=C/c2ccc(Br)o2)s1	Mdm2 MdmX PPI 75.4 | Mdm2 MdmX conf inactive
O=C1CCC(CCC(=O)N2CCCC(C(=O)c3cccc(C(F)(F)F)c3)C2)=NN1 (centres undefined)	none
CC(=O)Nc1nc(C)c(-c2csc(Nc3ccc(O)cc3)n2)s1	Mdm2 MdmX PPI 66 | Mdm2 MdmX conf 68 | Full FLuc ctr 44
Cc1cc(NC(=O)c2cccc(S(=O)(=O)N3CCCCC3)c2)no1	none
COc1ccccc1-c1cc(C(=O)NC2CCN(C)CC2)c2ccc(Cl)c(C)c2n1	Mdm2 MdmX PPI 98.6 | Mdm2 MdmX conf 68.5 | Full FLuc ctr 37.4
O=C(CN1CCN(S(=O)(=O)c2ccc(Cl)cc2)CC1)N1CCCC1	none
Cc1cc(/C=N/NC(N)=S)c(C)n1-c1ccc(Cl)c(Cl)c1	none
Cc1cc(C)c(/C=N/NC(=O)c2nnn(-c3nonc3N)c2CN2CCC(C)CC2)c(C)c1	none
S=c1[nH]nc(-c2cccc(Cl)c2)n1/N=C/c1ccc(-c2ccccc2Br)o1	none
O=C(Cn1cnc2cc([N+](=O)[O-])ccc2c1=O)Nc1cccc(S(=O)(=O)N2CCOCC2)c1	Mdm2 MdmX PPI 61 | Mdm2 MdmX conf inactive
CC1Nc2ncnc(N3CCc4ccccc4C3)c2N(Cc2ccc(Br)cc2)C1=O (centres undefined)	Mdm2 MdmX PPI 54 | Mdm2 MdmX conf inactive | Full FLuc ctr 58
Cc1ccccc1-n1c(SCC(=O)N/N=C/c2c(C)nn(-c3ccccc3)c2C)nc2ccccc2c1=O	none
COc1ccc2c(c1)c(C(=O)N/N=C/c1ccc(Br)cc1)c(C)n2C	Mdm2 MdmX PPI 56 | Mdm2 MdmX conf inactive | Full FLuc ctr 54
Cn1ncc(N=Cc2c(O)ccc3ccccc23)c1C(=O)N1CCOCC1	none
O=C(Nc1ccc(N2CCOCC2)c(S(=O)(=O)Nc2ccccc2Cl)c1)c1ccccc1	Mdm2 MdmX PPI 54 | Mdm2 MdmX conf inactive
CCC(C)NC(=S)Nc1ccc2nc(N3CCN(CC)CC3)cc(C)c2c1 (centres undefined)	Mdm2 MdmX PPI 52 | Mdm2 MdmX conf inactive | Full FLuc ctr 61
O=C(NCCc1ccccc1)C1CCC(Cn2c(=O)c3ccccc3n(Cc3cccc(F)c3)c2=O)CC1 (centres undefined)	none
O=C(c1ccco1)n1c(=S)nc2ccccn21	none
